Bioassay records: PubChem, National Center for Advancing Translational Sciences (NCATS)
The list is not random: actives were taken first. Their share in the collection is about 21%.
Pf growth 96h: inhibits malaria parasite growth, 96 h; P. falciparum luciferase reporter growth, 96 h; Potency, µM (highest dose often 28.7 µM), for the others: at the top dose activity change, negative = inhibition, hits mostly inhibitors; 320,000 tested, 6.9% active; AID 504834; also: potency is read from the fitted curve at half-maximal effect; % is scaled to controls: 0 for no effect and ±100 for the full control effect
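Two-generation exposure (96 h) targets delayed-death phenotype. Reporter parasites carrying integrated firefly luciferase, in red cells at 2% hematocrit and 0.05% parasitemia final, kept at 37 C, 5% CO2; luminescence loss indicates inhibition.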
Pf growth 48h: P. falciparum growth inhibition at 48 hours (one generation). P. falciparum luciferase growth in erythrocytes, 48 h. Potency, µM (titrated, usually from 28.7 µM), for inactives: at the top dose activity change, negative = inhibition, actives largely listed as inhibitors. 310,000 tested, 5.9% active; also: potency is read from the fitted curve at half-maximal effect; % is scaled to controls: 0 for no effect and ±100 for the full control effect
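Firefly luciferase activity from engineered P. falciparum reports growth; inhibitors lower the luminescent signal. Cultures contained 2% hematocrit erythrocytes at 0.1% final parasitemia.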
NS1 inh: blocks influenza NS1 protein function | Potency, µM (series often up to 46.1 µM), inactives show at the highest dose activity, positive = more growth | 270,000 tested, 0.4% active | AID 2326; calls by dose curve; also: potency is read from the fitted curve at half-maximal effect; actives are rising curves; nearly all actives have a fitted effect of over 50% in size
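OD600 was taken as the measure of yeast growth restored by compound in an NS1-expressing S. cerevisiae strain. Cells had been washed out of glucose medium and diluted 1:100 into galactose -URA medium, pH 6.0.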
Cycloheximide cs: counter-screen hit for Shiga toxin inhibitors, cycloheximide; 300,000 tested, 12% active; max response, %; cell reporter, cycloheximide protein synthesis inhibition counterscreen; AID 2314; in the data active = max response mostly above about 13%, no sharp cut-off; inactive = mostly below about 14%; also: read at 38.3 µM for the half of the compounds with a filed dose; 0% is about no effect
SARS PLpro yeast: blocks SARS-CoV papain-like protease in a yeast assay; S. cerevisiae expressing SARS-CoV PLpro, growth rescue; Potency, µM (series often up to 32.9 µM), for the others: top-dose activity, positive = growth rescue, hits mostly activators; 330,000 tested, 0.19% active; AID 485353; calls by dose curve; also: potency is read from the fitted curve at half-maximal effect; 0% is about no effect; nearly all actives have a fitted effect of over 55% in size
Shiga toxin inh: inhibitors of Shiga toxin in Vero cells | Vero cells, Shiga toxin protein synthesis inhibition reporter | AID 2315 | inhibition, % at 38.7 µM | 290,000 tested, 9.2% active; in the data active = inhibition mostly above about 28%, no sharp cut-off; inactive = mostly below about 43%; also: 0% is about no effect
* marks the source's active call; other numbers are inactive results; i = inactive; ? = inconclusive; nt = not tested or not shown; [ ] = remark or other dose. Unless noted, calls follow the shape of the dose curve; as a rule, active = well fitted inhibition curve with a large enough effect; inconclusive = small, poorly fitted or top-dose-only effect, or another doubt; inactive = no such curve, though single readings can be large or run the other way.

SMILES | Pf growth 96h | Pf growth 48h | NS1 inh | Cycloheximide cs | SARS PLpro yeast | Shiga toxin inh
CC(C)n1c(=O)c(C=Nc2ccc(S(N)(=O)=O)cc2)c(O)n(Cc2ccco2)c1=O | -8% | 0% | 14% | -2 | -14% | -22
Cc1cc([N+](=O)[O-])ccc1-c1ccc(/C=N/NC(=O)c2ccc(Br)o2)o1 | ? | ? | -28% | -2 | ? | 23
CNc1nc(NN)nc(Nc2ccccc2)n1 | ? | -19% | 19% | 11 | 1% | nt
COCCn1c(C)cc(/C=C2/NC(=O)N(c3cccc(Cl)c3)C2=O)c1C | ? | 1%[5.75 µM] | nt | 38* | 0% | 64*
CC1=NN(c2ccc(C(=O)O)cc2)C(=O)CC1 | 3% | 41% | 22% | 29* | 3% | 44*
COc1ccccc1NC(=O)N1CCC(c2nc3ccccc3o2)CC1 | 23µM* | 12% | nt | -1 | -2% | -15
CSc1nsc(/C=C/Nc2ccc(C(=O)O)cc2)c1C#N | -11% | ? | nt | 7 | 1% | 38
CCn1ccnc1CN1CCCC(C(=O)c2cc(C)c(OC)c(C)c2)C1 (configuration not stated) | ? | 12µM* | 0% | -2 | 0% | 14
CCCCCCCCCC[N+](C)(C)CCCCCCCCCC | 1.7µM* | 1.7µM* | nt | nt | nt | nt
Cc1ccccc1NC(=O)CN(C)S(=O)(=O)c1cccs1 | 21% | 30% | -8% | 9 | -1% | -4
CC(C)=C[C@H]1[C@@H](C(=O)OCc2cc3c(cc2Cl)OCO3)C1(C)C | nt | nt | -13% | nt | nt | nt
COc1cccc(/C=C2\SC(N3CCC(C)CC3)=NC2=O)c1OC | -1% | ? | -9% | 13* | 0% | 30
Cc1ccc(-n2c(=S)[nH]c3[nH]ncc3c2=O)cc1 | 13% | 10% | nt | 13 | 7% | 1
CCOc1ccc2nc(SCC(=O)N(C)C3CCS(=O)(=O)C3)[nH]c2c1 (configuration not stated) | 32% | 0% | 3% | -4 | 0% | -24
O=C(NCc1cccc(F)c1)C1CCC(=O)N(C2CC2)C1 (configuration not stated) | -3% | 17% | 10% | -1 | -5% | 9
C/C(=N/N1CCN(c2ccccn2)CC1)c1ccc([N+](=O)[O-])cc1 | 140% | 38% | 9% | 31* | -1% | 21*
Clc1ccc(-c2ccc(CN3CCCCC3)o2)cc1 | ? | -11% | 7% | 25* | -2% | 39*
O=P(O)(O)OP(=O)(O)O | ? | 3.8µM* | -3% | nt | nt | nt
CC(C)CN(C(=O)COC(=O)C12CC3CC(CC(Cl)(C3)C1)C2)c1c(N)n(Cc2ccccc2)c(=O)[nH]c1=O | ? | 4.7µM* | nt | nt | 1% | nt
CCC(=O)C1CCCN(C(=O)c2ccc(OC3CCN(C(=O)c4cccnc4)CC3)cc2)C1 (configuration not stated) | 25% | 0% | -2% | -2 | 0% | -12
O=C(Nc1ccccc1C(F)(F)F)c1cc(-c2cccc(O)c2)on1 | 10µM* | 11% | -2% | 20* | -6% | 27
O=C(COC(=O)c1ccc(Cl)cc1Cl)Nc1cccc(S(=O)(=O)NC2=NCCC2)c1 | 15% | 2% | nt | nt | -8% | nt
Cn1c(-c2ccc(Cl)nc2)nc2cc(Cl)ccc21 | 32% | 19% | -1% | 16 | -2% | 27
COc1ccc(-c2nnc(SCC(=O)c3cc(C)n(Cc4cccs4)c3C)o2)cc1 | nt | 8% | 0% | -1 | -2% | 23
Cc1ccc(SCCSc2nc(N)cc(=O)[nH]2)cc1 | 66% | 0% | 17% | 22* | 7% | 33
SMILES | Pf growth 96h | Pf growth 48h | NS1 inh | Cycloheximide cs | SARS PLpro yeast | Shiga toxin inh
Cc1ccc(S(=O)(=O)NC(=O)c2cccn2C)cc1 | 22% | -13% | 11% | 2 | 0% | -11
Cc1ccc(S(=O)(=O)n2nccc2-c2c(-c3ccccc3)noc2C)cc1 | ? | 5.9µM* | -6% | 1 | 0% | -5
CC(=O)Cc1nsc(NC(=O)c2ccc(-c3ccc(Cl)c(C(F)(F)F)c3)o2)n1 | 21% | 0% | 5% | -1 | -7% | 20
O=C(CC(SCc1ccco1)c1ccc(O)cc1)c1cccs1 (configuration not stated) | 122% | 115% | -96% | 37* | -7% | 115*
Cc1ccc(/C=N/NC(=O)CNC(=O)c2cccs2)cc1 | 60% | 67% | 5% | 15* | 4% | 19
CCOc1ccc(NC(=S)NNc2ccnc3cc(Cl)ccc23)cc1 | 2.1µM* | ? | nt | 8 | -1% | -8
Cc1nc(SCC(=O)c2cccs2)c2oc3ccccc3c2n1 | nt | 31% | 2% | 56* | 2% | 136*
COc1ccccc1/C=C1\SC(N2CCC(C)CC2)=NC1=O | -6% | 0%[0.00184 µM] | -5% | 26* | -6% | 57*
COC(=O)Cc1ccc(NC(=O)c2ccccc2Cl)cc1 | ? | 8% | 1% | 28* | -1% | 35
Cc1ccc(-n2c(SCC(=O)N3CCOCC3)nnc2-c2cccnc2)cc1 | -22%[5.75 µM] | 0% | -4% | 24* | -5% | 56*
CC1(C)C[C@H]2C3=CCC4[C@@]5(C)CC[C@H](O)[C@@](C)(CO)C5CC[C@@]4(C)[C@]3(C)C[C@@H](O)[C@@]2(CO)[C@@H](O)[C@@H]1O (some centres not stated) | nt | nt | nt | nt | 0% | nt
CC1CCCCC1NC(=O)CCC(=O)N1CCOc2ccc(Cl)cc21 (configuration not stated) | ? | 6% | -10% | -11 | -4% | -4
Cc1ccc2nc(NC(=O)CCn3cccc3)sc2c1 | ? | 90% | nt | 22* | 0% | 53*
O=C(NCCc1cccc(Cl)c1)c1cccc(-n2cnnn2)c1 | 3% | 14% | nt | nt | -1% | nt
CCCCn1c(N)c(N(CC(C)C)C(=O)C2CCN(c3ncnc4sc(C)c(C)c34)CC2)c(=O)[nH]c1=O | 2.9µM* | 5.2µM* | nt | nt | 5% | nt
O=C1CN(C(=S)Nc2ccccc2Cl)CCN1 | 5% | -3% | nt | -2 | 1% | 1
COc1ccc(-c2nc(C#N)c(NCc3ccccc3Cl)o2)cc1OC | 0.59µM* | ? | -2% | 16 | 10% | 26
Cc1cc2c(s1)c1c(C)nn(Cc3ccccc3F)c(=O)c1n2C | 8% | ? | nt | nt | 5µM* | nt
COc1ccc(-n2nnc3c(SCC(=O)NCc4ccco4)ncnc32)cc1 | -24% | 2% | -6% | 19* | -5% | 20
COCc1cc(C(C)=O)ccc1OCC(=O)Nc1ccc(NC(C)=O)cc1 | -8% | -27% | nt | -2 | 1% | -9
O=C(CSc1nnc(-c2cccs2)o1)c1cccs1 | 6% | 141% | -3% | 93* | 16% | 88*
Cc1ccc(-c2ccc(=O)n(CC(=O)N3CCN(c4cccc(C)c4)C(C)C3)n2)cc1 (configuration not stated) | 12µM* | 46% | -63% | 1 | -6% | -20
